Test results reported in PubChem BioAssay (NCI).
Several values for one entry are separate records, joined by “and”; a condition that tells them apart may be missing. Identical values can stand only once. The panel holds about 79,000 compounds, 15% with a hit somewhere; the sample as a whole holds those more often. Some structures have more than one record in an assay (separate samples or runs), and their calls can disagree. Activity calls are given as the source filed them. No stated cut-off is given here; in the data, active means growth inhibition above about 70%; inactive means the rest.

Key:
[1] = NCI Yeast Anticancer Drug Screen. Data for the wt1 strain (AID 149);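 further: 0% = growth of vehicle-treated wt1 cultures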; settings: S. cerevisiae wt1 strain (SPY 50644) growth inhibition, stronger effect = higher value
Method in brief: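 wt1 yeast, compound-treated; % growth inhibition vs vehicle control.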

[2] = NCI Yeast Anticancer Drug Screen. Data for the mgt1 strain (AID 153); settings: S. cerevisiae mgt1 mutant growth inhibition, stronger effect = higher value
Method in brief: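 Measured: inhibition of mgt1 yeast growth by compound, normalized to vehicle-treated cultures.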

[3] = NCI Yeast Anticancer Drug Screen. Data for the rad50 strain (AID 155);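 further: 0% = growth of vehicle-only cultures of the same strain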; settings: S. cerevisiae rad50 strain growth inhibition, stronger effect = higher value
Method in brief: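 Genetically altered yeast (DNA repair pathway); compound treatment; growth inhibition vs vehicle ctrl.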

[4] = NCI Yeast Anticancer Drug Screen. Data for the mec2-1 strain (AID 157); settings: S. cerevisiae mec2-1 strain, stronger effect = higher value
Method in brief: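 Using mec2-1 yeast: add compound, measure growth, express inhibition versus vehicle-treated cultures.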

[5] = NCI Yeast Anticancer Drug Screen. Data for the rad14 strain (AID 159);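 further: 0% = growth of vehicle-treated control cultures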; settings: S. cerevisiae rad14 strain growth inhibition, stronger effect = higher value
Method in brief: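 Test compounds were applied to a repair-deficient yeast strain. Its growth was then compared with that of cultures given vehicle alone, and inhibition was expressed relative to those controls.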

[6] = NCI Yeast Anticancer Drug Screen. Data for the sgs1 mgt1 strain (AID 161);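 further: 0% = growth of cultures given vehicle only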; settings: S. cerevisiae sgs1 mgt1 strain, stronger effect = higher value
Method in brief: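 Percent growth inhibition was derived by comparing compound-exposed mutant yeast with vehicle-exposed cultures. The strain carries alterations in DNA damage repair.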

[7] = NCI Yeast Anticancer Drug Screen. Data for the CLN2oe strain (AID 163);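 further: 0% = growth of vehicle-only control cultures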; settings: S. cerevisiae CLN2oe strain, stronger effect = higher value
Method in brief: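 Whole-cell yeast growth assay. A strain engineered for altered cell-cycle control received compound, and inhibition relative to vehicle-treated cultures was recorded.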

[8] = NCI Yeast Anticancer Drug Screen. Data for the cln2 rad14 strain (AID 165);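 further: 0% = growth equal to vehicle treated cultures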; settings: S. cerevisiae cln2 rad14 strain, stronger effect = higher value
Method in brief: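 Yeast strain cln2 rad14, bearing defects in cell cycle control and DNA repair, serves as the test system; values reflect growth inhibition compared with vehicle.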

[9] = NCI Yeast Anticancer Drug Screen. Data for the bub3 strain (AID 167); settings: S. cerevisiae bub3 mutant strain, stronger effect = higher value
Method in brief: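 Yeast carrying a defined mutation is treated with each compound, and growth is compared with that of vehicle-exposed cells to give inhibition.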

[10] = NCI Yeast Anticancer Drug Screen. Data for the wt2 strain (AID 169);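 further: 0% = growth of vehicle-treated yeast cultures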; settings: S. cerevisiae wt2 strain growth inhibition, stronger effect = higher value
Method in brief: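 Treated yeast vs. vehicle-treated yeast: growth inhibition determined.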

[11] = NCI Yeast Anticancer Drug Screen. Data for the mlh1 strain (AID 171);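 further: 0% = growth of vehicle-treated control cultures of the same strain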; settings: S. cerevisiae mlh1 strain growth inhibition, stronger effect = higher value
Method in brief: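 A yeast strain with a defined genetic lesion serves as the test organism. Cultures receive compound or vehicle, and growth is measured.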

[12] = NCI Yeast Anticancer Drug Screen. Data for the sgs1 strain (AID 173);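 further: 0% = growth of vehicle-only control cultures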; settings: S. cerevisiae sgs1 mutant, stronger effect = higher value
Method in brief: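 A genetically defined yeast mutant is incubated with the test compound, and its growth is compared to that of the same strain given vehicle.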

[13] = NCI Yeast Anticancer Drug Screen. Data for the mlh1 rad18 strain (AID 175); settings: S. cerevisiae mlh1 rad18 strain growth inhibition, stronger effect = higher value
Method in brief: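 Steps: expose repair-defective yeast to compound; measure growth; express inhibition against vehicle-treated controls.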

[14] = NCI Yeast Anticancer Drug Screen. Data for the rad18 strain (AID 177); settings: S. cerevisiae rad18 mutant growth inhibition, stronger effect = higher value
Method in brief: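 Measured value is growth inhibition of a yeast strain bearing a DNA repair alteration, referenced to vehicle-treated cells.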

[15] = at 5.0 µM (retest, dose inferred, filed as 0.5)
[16] = at 50.0 µM (retest, dose inferred, filed as 5.0)

Measured: growth inhibition

Cc1nc2ccc(Br)cc2c(=O)n1-c1ccc(NC2OCC(O)C(O)C2O)cc1 (stereo not drawn)
active: [1]; at 100.0 µM 70% | [2]; at 100.0 µM 81% | [3]; at 100.0 µM 86% | [4]; at 100.0 µM 90% | [5]; at 100.0 µM 79% | [9]; at 100.0 µM 90% | [10]; at 100.0 µM 86% | [11]; at 100.0 µM 90% | [12]; at 100.0 µM 89% | [13]; [16] 79% | [14]; at 100.0 µM 91%
inactive: [1]; at 1.2 µM 3% | [1]; at 3.7 µM 9% | [1]; at 11.0 µM 12% | [1]; at 33.0 µM 32% | [2]; at 1.2 µM 6% | [2]; at 3.7 µM 9% | [2]; at 11.0 µM 24% | [2]; at 33.0 µM 41% | [3]; at 1.2 µM -3% | [3]; at 3.7 µM 17% | [3]; [15] 11% | [3]; at 11.0 µM 14% | [3]; at 33.0 µM 53% | [3]; [16] 0% | [3]; at 50.0 µM 62.1% and 46.9% | [4]; at 1.2 µM 12% | [4]; at 3.7 µM 14% | [4]; [15] 1% | [4]; at 11.0 µM 23% | [4]; at 33.0 µM 54% | [4]; [16] 45% | [4]; at 50.0 µM 38.2% and 56.2% | [5]; at 1.2 µM 4% | [5]; at 3.7 µM 5% | [5]; at 11.0 µM 14% | [5]; at 33.0 µM 32% | [6]; [15] -3% | [6]; [16] 34% | [6]; at 50.0 µM 64% and 0.15% | [7]; at 1.2 µM 5% | [7]; at 3.7 µM 11% | [7]; at 11.0 µM 14% | [7]; at 33.0 µM 39% | [7]; at 100.0 µM 48% | [8]; [15] -3% | [8]; [16] 53% | [8]; at 50.0 µM -15.2% and 12.8% | [9]; at 1.2 µM 4% | [9]; at 3.7 µM 8% | [9]; [15] 7% | [9]; at 11.0 µM 17% | [9]; at 33.0 µM 49% | [9]; [16] 60% | [10]; at 1.2 µM 1% | [10]; at 3.7 µM 4% | [10]; at 11.0 µM 14% | [10]; at 33.0 µM 43% | [11]; at 1.2 µM 9% | [11]; at 3.7 µM 9% | [11]; at 11.0 µM 19% | [11]; at 33.0 µM 52% | [12]; at 1.2 µM 6% | [12]; at 3.7 µM 12% | [12]; at 11.0 µM 25% | [12]; at 33.0 µM 61% | [13]; [15] -38% | [13]; at 50.0 µM 62.4% and 13.8% | [14]; at 1.2 µM 4% | [14]; at 3.7 µM 6% | [14]; at 11.0 µM 18% | [14]; at 33.0 µM 55%
73.2% (active) and -5.1% (inactive): [9]; at 50.0 µM
